CSC inhib – cancer stem cell inhibition; inhibition, % at 7.5 µM; cancer stem cell-like cells viability, luminescence; hit rate 1.1% among 300,000; in the data active means inhibition above about 75%; inconclusive means no clear call, values can overlap the other calls; tested in HMLE shEcad cells
MPTP block – permeability transition pore inhibition | isolated mouse mitochondria, Ca2+ swelling absorbance, 30 min | inhibition, % at 10 µM | hit rate 1.4% among 360,000 | AID 602449;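 active means inhibition of 50% or more, scaled per plate between neutral and stimulator controls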;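 further: 0% = DMSO wells given calcium and 100% = 1 mM EGTA wells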
Beta cell apopt – blocks beta cell apoptosis; INS-1E cytokine-induced death, ATP luminescence, 48 h; percent of positive-control rescue, neutral wells zero; protection from apoptosis, % (concentration not given with the values); hit rate 0.8% among 300,000; AID 435005;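 active means Every replicate reaches about 75%, or at least half do and their mean reaches it too, limit read from the data; inconclusive means At least half of replicates reach the limit but their mean does not; inactive means Under half of replicates reach the limit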;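 further: 0% = cytokine-treated negative control wells and 100% = positive control rescue; higher means more ATP so stronger rescue from cytokine killing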
SKKanGAS inh – blocks kanamycin growth of S. pyogenes SKKanGAS strain | BacTiter-Glo, 6 h | inhibition, % at 7.5 µM | hit rate 1.3% among 300,000;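 active means mean replicate score, as percent of positive control median, at least 50; inconclusive means mean below 50 but one replicate at or above 50; inactive means mean and every replicate below 50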;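 further: strain carries kanamycin resistance gene driven by streptokinase promoter and grows in 40 µg/ml kanamycin; loss of luminescence reflects streptokinase promoter inhibition or plain growth inhibition; 0% = median of DMSO wells and 100% = positive control at its reference dose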
Mdm2 MdmX PPI – human Mdm2/MdmX binding inhibition; SaOS-2 split-luciferase Mdm2/MdmX complementation, luminescence; hit rate 3% among 330,000; inhibition, % at 8 µM; O15151+Q00987;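 active means inhibition of at least 50% at 8 µM in the primary screen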
Target sequence (O15151 whole entry, looked up): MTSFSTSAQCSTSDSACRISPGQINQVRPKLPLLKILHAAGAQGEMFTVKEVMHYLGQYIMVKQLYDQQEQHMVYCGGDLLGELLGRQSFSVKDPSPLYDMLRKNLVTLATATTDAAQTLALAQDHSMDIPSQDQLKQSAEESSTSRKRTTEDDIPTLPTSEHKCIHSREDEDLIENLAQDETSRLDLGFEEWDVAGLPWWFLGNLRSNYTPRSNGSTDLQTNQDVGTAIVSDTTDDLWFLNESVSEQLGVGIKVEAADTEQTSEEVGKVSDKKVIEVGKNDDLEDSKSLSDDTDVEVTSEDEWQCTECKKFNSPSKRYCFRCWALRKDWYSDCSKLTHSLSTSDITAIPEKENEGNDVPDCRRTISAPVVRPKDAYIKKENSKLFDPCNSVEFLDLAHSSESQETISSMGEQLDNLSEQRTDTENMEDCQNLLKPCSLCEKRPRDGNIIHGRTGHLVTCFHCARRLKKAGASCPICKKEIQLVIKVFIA
Target sequence (Q00987 whole entry, looked up): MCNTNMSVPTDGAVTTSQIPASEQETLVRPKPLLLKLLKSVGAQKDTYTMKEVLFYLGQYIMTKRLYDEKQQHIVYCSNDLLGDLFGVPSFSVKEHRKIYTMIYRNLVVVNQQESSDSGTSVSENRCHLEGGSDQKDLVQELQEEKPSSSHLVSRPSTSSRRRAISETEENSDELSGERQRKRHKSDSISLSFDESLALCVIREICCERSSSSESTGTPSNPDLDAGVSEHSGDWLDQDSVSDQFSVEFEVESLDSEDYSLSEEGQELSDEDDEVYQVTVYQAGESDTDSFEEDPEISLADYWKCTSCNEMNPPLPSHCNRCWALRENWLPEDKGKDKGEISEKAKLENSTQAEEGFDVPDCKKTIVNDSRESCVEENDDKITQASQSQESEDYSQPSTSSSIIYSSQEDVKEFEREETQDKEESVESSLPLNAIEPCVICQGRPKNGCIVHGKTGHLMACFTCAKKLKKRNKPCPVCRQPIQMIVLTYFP
Calb FLC – affects C. albicans growth with fluconazole | C. albicans CaCi-2 (fluconazole-resistant clinical isolate) + fluconazole, Alamar Blue growth, 48 h | growth inhibition, % (test concentration not listed) | hit rate 0.57% among 300,000 | AID 1979;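 active means growth inhibition above about 58% in most replicates, limit read from the data, passing the limit was not always enough; inconclusive means exactly half the replicates above a set limit; inactive means most replicates below a set limit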;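 further: all wells also contain fluconazole at 8 µg/ml as a sub-toxic cotreatment; 0% = median of DMSO wells and 100% = median of geldanamycin control wells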
Mdm2 MdmX conf – human Mdm2/MdmX binding inhibition, confirmed. shares compounds with Mdm2 MdmX PPI. luminescent assay. inhibition, % at 8 µM. hit rate 55% among 10,000. AID 489028; in the data active means inhibition above about 40%
FLuc counter – full-length luciferase inhibition in Mdm2/MdmX counter-screen; shares compounds with Mdm2 MdmX PPI; SaOS-2 full-length luciferase counterscreen, luminescence; inhibition, % at 8 µM; hit rate 77% among 6,200;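 active means mean inhibition at 8 µM reaching about 37%, which flags the compound as non-specific, limit read from the data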;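 further: p53-null SaOS-2 cells with luciferase driven by a doxycycline-inducible promoter; compound on cells about two nights before reading with doxycycline added after day one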
An asterisk follows results filed as active; ? = inconclusive; · = no result shown; ! = not active in a repeat. Most compounds without a hit are left out; they make up all but 5.4% or so of the library.

SMILES	CSC inhib	MPTP block	Beta cell apopt	SKKanGAS inh	Mdm2 MdmX PPI	Calb FLC	Mdm2 MdmX conf	FLuc counter
COc1ccc(C(CCN2CCCC(C)C2)c2c(OC)cc(OC)c3c(-c4ccccc4)cc(=O)oc23)cc1 (configuration not stated)	27	4	51	10	100*	-14	17	·
Cc1ccc(Nc2nc(N)nc(CCl)n2)c(C)c1	2	4	-3	44	95*	-7	100*	53*
CCOC(=O)c1sc(Nc2nc(C)cc(OC)n2)nc1C	-4	0	14	23	6	22	·	·
Cc1cc(NC(=O)CSc2nnc(-c3ccccc3)c(-c3ccccc3)n2)no1	48	2	-6	15	53*	12	56*	47*
Cn1c(NC(=O)c2cccc(Cn3cc(Cl)cn3)c2)nc2ccccc21	9	4	23	16	20	29	·	·
O=C(CCl)Nc1cc(-c2ccccc2)nn1-c1ccccc1	20	2	-9	-5	84*	66	62*	22
Cc1cccc(/N=C/c2c(O)n(Cc3ccc4c(c3)OCO4)c(=O)c3ccccc23)n1	12	-2	-1	3	53*	-8	27	·
COc1cc(OC)cc(-c2oc(=O)c3cc(OC)c(OC)cc3c2C#CCCO)c1	2	1	6	·	26	·	·	·
Cc1cccc2c(C(=O)N3CCCCC3)cc(-c3ccccc3)nc12	45	1	-1	4	3	6	·	·
Nc1sc(-c2ccccc2)cc1C(=O)NCCc1c[nH]c2ccccc12	·	2	·	·	·	·	·	·
O=C(N/N=C/c1cc([N+](=O)[O-])ccc1O)c1ccc(COc2ccc3c(c2)CCC3)o1	101*	7	105*	21	94*	93*	72*	51*
CC(=O)Nc1ccc(SCC(=O)c2cc(C)n(Cc3cccs3)c2C)cc1	106*	-1	1	4	74*	0	-2	·
CCOc1cc2c3c(c1)C(C)=CC(C)(C)N3C(=O)C2=O	17	0	18	7	68*	-3	39	85*
CCN(CC)S(=O)(=O)c1cc(OC)ccc1N=Nc1ccc(O)c2ncccc12	94*	13	94*	68*	74*	86*	73*	36
OCCC1CN(CCCn2cccn2)CCN1Cc1ccccc1 (configuration not stated)	7	0	-4	1	-8	-2	·	·
Cc1ccc(NC(=O)c2cc(CC(C)C)nc3ccccc23)cc1	-5	1	-3	0	82*	2	84*	55*
CC(C)c1ccc(CNc2ccc([N+](=O)[O-])cn2)cc1	3	3	0	5	-9	-28	·	·
CC(C)(C)OC(=O)CC[C@@H](C(=O)NCCCCCCCCCCC(=O)N1CCN(C(=O)OC(C)(C)C)CC1)n1cc(CCCCCNC(=O)OC(C)(C)C)nn1	-1	1	12	·	-11	·	·	·
O=C(NCc1csc2ccc(Cl)cc12)Nc1cccc2ccccc12	-10	18	-3	5	-7	-6	·	·
Cc1nnc2ccc(-c3cccc(NS(=O)(=O)c4cc(F)ccc4F)c3)nn12	14	-1	5	25	49	-5	·	·
COC(=O)c1sccc1NC(=O)c1c(F)c(F)c(F)c(F)c1F	-6	3	-2	-4	75*	-14	21	·
C=CCN=c1scc(-c2ccccc2)n1/N=C/c1ccccn1	40	0	24	-6	79*	40	64*	42*
Cn1nc([N+](=O)[O-])nc1S(C)(=O)=O	·	-2	·	3	-6	0	·	·
CC(C)(C)OC(=O)NCc1ccc(NC(=O)c2nc[nH]c2C(=O)N[C@@H](Cc2ccccc2)C(=O)OCc2ccccc2)cc1	-25	0	-1	21	60*	15	16	·
COc1ccc(-c2cc3ccccc3oc2=O)cc1NC(=O)c1ccc(Br)o1	-3	-6	10	5	59*	-1	39	23
SMILES	CSC inhib	MPTP block	Beta cell apopt	SKKanGAS inh	Mdm2 MdmX PPI	Calb FLC	Mdm2 MdmX conf	FLuc counter
C/C(=N\Nc1ccc([N+](=O)[O-])cc1)c1cccc(N)c1	-12	1	2	4	-22	-18	·	·
C[C@H](CO)N1C[C@H](C)[C@@H](CN(C)C(=O)CN2CCOCC2)Oc2cc(Br)ccc2S1(=O)=O	·	-1	·	·	·	·	·	·
CC(=O)c1c(O)cc(O)cc1CC(=O)O	-4	4	4	2	8	13	·	·
COc1ccc(S(=O)(=O)Nc2ccccc2OC)cc1NC(=O)c1cc2ccccc2oc1=O	5	2	2	25	73*	-4	-52	·
Cc1ccc(C2CC(c3cccs3)=NN2C(=O)CCl)cc1 (configuration not stated)	29	-2	-10	10	100*	3	96*	53*
c1ccc(CN2CCN(c3nc4ccccc4s3)CC2)cc1	-8	-1	-6	18	-214	-1	·	·
Cc1ccc(C(C(=O)NCc2ccco2)N(C(=O)CNC(=O)c2cccs2)c2c(C)cc(C)cc2C)cc1 (configuration not stated)	32	0	-6	8	87*	2	53*	43*
CCCOc1ccccc1/C=C1\SC(N2CCCCC2)=NC1=O	24	0	·	-2	86*	-5	62*	64*
COC(=O)c1cc(C(=O)N2CCN(c3ccccc3OC)CC2)cc([N+](=O)[O-])c1	-9	-2	4	1	52*	36	56*	60*
CC1(C)C=Cc2c(c3c(c4c(=O)c(-c5ccc(O)cc5)coc24)OC(C)(C)CC3)O1	100*	4	5	43	75*	8	31	·
COc1ccc(-c2nc(N)nc(C)c2Oc2ccccc2Br)c(O)c1	83*	3	-11	·	67*	·	65*	53*
O=C(O/N=C1/CCCc2occc21)c1ccc(F)cc1	-8	0	-5	4	1	9	·	·
Cc1cccc(-c2nnc(SCC#N)n2-c2cccc(Cl)c2)c1	-16	0	4	4	9	10	·	·
CN1CCN(c2ccc([N+](=O)[O-])cc2/C=N/NC(=O)c2cccc([N+](=O)[O-])c2)CC1	22	·	1	-2	51*	-4	-4	·
CC(C)n1c(=S)[nH]c2scc(-c3cccs3)c2c1=O	32	16	1	43	4	47	·	·
O=C(NNC(=O)C1CCN(S(=O)(=O)c2ccccc2C(F)(F)F)CC1)c1ccccc1O	-9	-3	11	0	53*	-14	53*	51*
Cc1ccc(S(=O)(=O)N2c3cc(C)ccc3OCC2C(C)(C)C)cc1 (configuration not stated)	53	0	0	44	63*	-3	72*	48*
CN1CCN(C2Cc3cc(F)ccc3Sc3ccc(Cl)cc32)CC1 (configuration not stated)	-11	-5	13	4	45	42	·	·
